Values without a mark were called inactive. For some of these results: Entries with a potency or affinity are not part of this list. Activity calls are given as the source filed them. Unless noted, no rule for the calls is given here.

Test [1] is described as follows: antimalarial activity against Dd2 strain (AID 2302;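 active = growth inhibition above 50% at the single 2 µM test dose, taken to imply half-maximal potency below 2 µM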;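 also: 0% = DMSO untreated growth and 100% = chloroquine plus artemisinin killed control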). As to conditions: P. falciparum Dd2 in RBCs, LDH growth readout, 72 h; at 2 µM; hits give high values.
Test [2] in a line: human hepatoma cell viability loss – ATP luminescence, cytotoxicity control for P. falciparum antimalarial project, primary screen (AID 2303;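 active = inhibition above 50%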;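 also: 0% = DMSO wells and 100% = digitonin-killed cells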). Conditions: HepG2 viability, 24-48 h, at 10 µM, hits give high values.
The target in test [3] is L-lactate dehydrogenase (Plasmodium falciparum (isolate CDC / Honduras)) (UniProt Q27743). Description: PfLDH activity inhibition – cell lysate, 3D7 strain, counter-screen for P. falciparum growth inhibition project (AID 2304).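 Also: 0% = vehicle and 100% = reference inhibitor.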 As to conditions: P. falciparum 3D7 crude extract, LDH APAD/NBT absorbance; at 2 µM; hits give high values. A general note: The purpose of a counterscreen is to sort out artefacts and off-target activity.
Chain of L-lactate dehydrogenase (Plasmodium falciparum (isolate CDC / Honduras)) (Q27743 whole entry, looked up): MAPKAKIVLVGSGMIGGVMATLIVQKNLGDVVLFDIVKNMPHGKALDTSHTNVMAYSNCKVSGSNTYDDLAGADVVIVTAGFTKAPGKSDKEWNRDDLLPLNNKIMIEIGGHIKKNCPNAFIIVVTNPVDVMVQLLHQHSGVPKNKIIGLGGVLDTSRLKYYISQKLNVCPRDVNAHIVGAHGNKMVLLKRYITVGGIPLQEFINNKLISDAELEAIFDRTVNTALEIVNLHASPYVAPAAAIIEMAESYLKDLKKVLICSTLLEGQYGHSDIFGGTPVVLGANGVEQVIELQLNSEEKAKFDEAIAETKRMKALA

Test [4] in a line: inhibition of 3D7 malaria parasite growth – strain 3D7 (AID 2306).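 Also: 0% = DMSO wells and 100% = chloroquine plus artemisinin control wells.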 Conditions: P. falciparum 3D7 erythrocytic growth, LDH absorbance, 72 h; at 2 µM; hits give high values.
Test [5] deals with Calcium-dependent protein kinase 1 (Plasmodium falciparum (isolate 3D7)) (UniProt P62344). Description: PfCDPK1 kinase inhibitors, biochemical, TCAMS library (AID 1159585; cut-off not given, nearly all actives have IC50 up to about 0.98 µM;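 also: inhibitors leave more ATP so luminescence rises with inhibition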). Conditions: recombinant PfCDPK1, Kinase-Glo ATP depletion luminescence. (In Kinase-Glo more light means more ATP remaining.)
Chain of Calcium-dependent protein kinase 1 (Plasmodium falciparum (isolate 3D7)) (P62344 whole entry, looked up): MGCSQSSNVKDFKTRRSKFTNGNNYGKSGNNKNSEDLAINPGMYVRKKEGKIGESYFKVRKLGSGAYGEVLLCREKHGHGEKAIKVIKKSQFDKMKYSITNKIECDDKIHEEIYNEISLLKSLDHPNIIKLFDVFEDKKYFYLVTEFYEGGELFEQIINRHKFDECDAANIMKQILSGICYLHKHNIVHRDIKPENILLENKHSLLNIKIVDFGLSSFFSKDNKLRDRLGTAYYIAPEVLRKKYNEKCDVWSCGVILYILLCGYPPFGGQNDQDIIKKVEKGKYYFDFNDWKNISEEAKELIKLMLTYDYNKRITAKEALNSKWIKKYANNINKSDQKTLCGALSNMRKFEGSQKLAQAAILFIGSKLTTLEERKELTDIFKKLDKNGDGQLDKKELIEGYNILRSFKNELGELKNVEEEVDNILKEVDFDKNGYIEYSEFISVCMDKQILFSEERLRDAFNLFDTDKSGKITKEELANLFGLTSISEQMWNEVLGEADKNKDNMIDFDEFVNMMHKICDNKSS
Test [6] concerns the target Plasmodium falciparum protein kinase 6 (PK6, PF3D7_1337100) (UniProt Q8IDW1). The test can be described thus: PfPK6 kinase inhibitors, biochemical, TCAMS library (AID 1159586). As to conditions: recombinant PfPK6, Kinase-Glo ATP depletion luminescence.
Test [7] addresses Protein kinase 7 (PK7), Plasmodium falciparum 3D7 (PF3D7_0213400) (UniProt Q7YTF7). The test can be described thus: inhibition of Plasmodium PK7 catalytic activity – biochemical, TCAMS antimalarial set, Kinase-Glo luminescence (AID 1159587). Conditions: recombinant PfPK7, Kinase-Glo ATP depletion luminescence.
Test [8] deals with Calcium-dependent protein kinase 4 (Plasmodium falciparum (isolate 3D7)) (UniProt Q8IBS5). Description: PfCDPK4 kinase inhibitors, biochemical, TCAMS library (AID 1159588; cut-off not given, nearly all actives have IC50 up to about 0.91 µM). As to conditions: recombinant PfCDPK4, Kinase-Glo ATP depletion luminescence.
Chain of Calcium-dependent protein kinase 4 (Plasmodium falciparum (isolate 3D7)) (Q8IBS5 whole entry, looked up): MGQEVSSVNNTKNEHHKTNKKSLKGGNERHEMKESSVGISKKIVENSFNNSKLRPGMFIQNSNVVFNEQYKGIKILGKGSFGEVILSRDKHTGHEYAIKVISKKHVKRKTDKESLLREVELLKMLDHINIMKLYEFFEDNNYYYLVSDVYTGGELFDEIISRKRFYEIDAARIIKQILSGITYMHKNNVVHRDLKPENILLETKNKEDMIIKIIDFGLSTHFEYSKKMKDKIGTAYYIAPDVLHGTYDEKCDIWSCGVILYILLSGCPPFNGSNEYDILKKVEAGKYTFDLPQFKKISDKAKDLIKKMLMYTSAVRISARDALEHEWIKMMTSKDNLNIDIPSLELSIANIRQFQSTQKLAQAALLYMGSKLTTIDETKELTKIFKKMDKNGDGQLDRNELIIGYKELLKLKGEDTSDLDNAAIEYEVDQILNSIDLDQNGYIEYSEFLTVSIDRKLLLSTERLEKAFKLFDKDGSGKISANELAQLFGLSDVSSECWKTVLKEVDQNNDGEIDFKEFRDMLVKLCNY

Chain of Protein kinase 7 (PK7), Plasmodium falciparum 3D7 (PF3D7_0213400) (Q7YTF7 1-343): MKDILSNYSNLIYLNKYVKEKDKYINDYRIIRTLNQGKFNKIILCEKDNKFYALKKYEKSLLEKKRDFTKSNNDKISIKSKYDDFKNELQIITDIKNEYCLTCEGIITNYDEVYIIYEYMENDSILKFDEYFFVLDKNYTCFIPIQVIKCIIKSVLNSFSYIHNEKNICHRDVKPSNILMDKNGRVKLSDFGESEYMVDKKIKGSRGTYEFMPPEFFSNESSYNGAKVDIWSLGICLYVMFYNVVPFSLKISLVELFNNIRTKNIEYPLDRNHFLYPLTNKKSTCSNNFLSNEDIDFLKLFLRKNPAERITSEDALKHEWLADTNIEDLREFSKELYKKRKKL
Chain of Plasmodium falciparum protein kinase 6 (PK6, PF3D7_1337100) (Q8IDW1 1-305): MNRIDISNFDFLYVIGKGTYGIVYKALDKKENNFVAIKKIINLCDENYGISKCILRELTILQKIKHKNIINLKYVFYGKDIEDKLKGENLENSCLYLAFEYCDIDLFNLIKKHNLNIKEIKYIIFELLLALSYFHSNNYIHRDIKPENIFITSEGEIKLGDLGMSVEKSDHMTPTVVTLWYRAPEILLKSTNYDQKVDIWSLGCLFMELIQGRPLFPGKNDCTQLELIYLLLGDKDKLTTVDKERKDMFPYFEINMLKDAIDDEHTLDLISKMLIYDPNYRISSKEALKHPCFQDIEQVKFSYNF

In general, inhibition refers to the relative decrease from the control value, in per cent. With `O=C(Cn1c(CCc2cccc(F)c2F)cc(=O)c2cccnc21)N(CCN1CCCC1)Cc1ccc(-c2ccc(C(F)(F)F)cc2)cc1`, the growth inhibition in test [1] is 64% (active); in test [4], 99% (active). Besides, the inhibition in test [2] is 48%; in test [3] it was -3%. For the same compound, the result in test [5], in test [6], in test [7] and in test [8] was inactive.
On to `CN(C)c1ccc(NC2=NC(C)(C)N=C(N)N2)cc1`, for which the growth inhibition in test [1] is 5%; in test [4] it was 95% (active). Besides, the inhibition was -1% in test [2] and -4% in test [3]. For the same compound, the result in test [5], in test [6], in test [7] and in test [8] was inactive.
For the compound `CC(C)CN1CCCN(Cc2cccc(NC(=O)c3ccc(-c4ccccc4)cc3)c2)CC1`, the growth inhibition in test [1] was 24%; in test [4], 99% (active). The inhibition in test [2] is 30%; in test [3], 1%. In addition, the outcome in test [5], in test [6], in test [7] and in test [8] was inactive.
With `O=C(c1ccc(-c2ccc(-c3nc4ccc(F)cc4[nH]3)cc2)cc1)N1CCCCC1CN1CCC(O)C1` (stereo not given), the growth inhibition in test [1] is 100% (active); in test [4] it was 90% (active). Further, the inhibition is 24% in test [2] and -1% in test [3]. In addition, the outcome in test [5], in test [6], in test [7] and in test [8] was inactive.
Regarding `CC(CNc1nc(NCC(c2ccccc2)c2ccccc2)c2[nH]cnc2n1)c1ccccc1` (stereo not given), the growth inhibition was 24% in test [1] and 93% (active) in test [4]. Moreover, the inhibition in test [2] was 5%; in test [3], -8%. For the same compound, the result in test [5], in test [6], in test [7] and in test [8] was inactive.
As for `O=C(NCCN1CCOCC1)c1ccc(N2CCC(Oc3ccc4ccccc4c3)CC2)nc1`, the growth inhibition in test [1] is 30%; in test [4], 92% (active). For the same compound, the inhibition was 1% in test [2] and -3% in test [3]. The result in test [5], in test [6], in test [7] and in test [8] was inactive.
Regarding `O=c1cc(NCCCNCc2ccc(Cl)c(Cl)c2)[nH]c2ccc(Cl)cc12`, the growth inhibition in test [1] was 54% (active); in test [4], 101% (active). The inhibition in test [2] is 11%; in test [3], 1%. Also, the outcome in test [5], in test [6], in test [7] and in test [8] was inactive.
Take `COc1ccc(CCN(C)CCCOc2ccc(NC(=O)c3cccc4c(=O)c5ccccc5[nH]c34)cc2)cc1OC`: the growth inhibition in test [1] was 45%; in test [4] it was 94% (active). Also, the results for the inhibition in test [2] and in test [3] were 80% (active) and 1%, respectively. The outcome in test [5], in test [6], in test [7] and in test [8] was inactive.
Regarding `COc1ccc2c(NN=Cc3cccnc3)cc(C)nc2c1`, the values for the growth inhibition in test [1] and in test [4] were 12% and 85% (active), respectively. The inhibition is -4% in test [2] and -2% in test [3]. The outcome in test [5], in test [6], in test [7] and in test [8] was inactive.
Consider `Nc1c2c(nc3ccc(C(=O)Nc4ccc(Br)cc4)cc13)CCCC2`, for which the growth inhibition in test [1] was 99% (active); in test [4] it was 102% (active). Further, the inhibition in test [2] is 40%; in test [3] it was 1%. Further, the outcome in test [5], in test [6], in test [7] and in test [8] was inactive.
On to `CN1CCN(c2ccnc3ccc(NC(=O)Nc4ccc(Br)cc4)cc23)CC1`, for which the growth inhibition was 99% (active) in test [1] and 101% (active) in test [4]. For the same compound, the inhibition in test [2] was 12%; in test [3], -5%. Besides, the outcome in test [5], in test [6], in test [7] and in test [8] was inactive.
For the compound `NCC1CCCN1Cc1ccc(-c2ccc(-c3nc4ccc(F)cc4[nH]3)cc2)cc1` (stereo not given), the growth inhibition was 100% (active) in test [1] and 102% (active) in test [4]. Further, the inhibition in test [2] is 31%; in test [3] it was -3%. Also, the result in test [5], in test [6], in test [7] and in test [8] was inactive.
In the case of `CCC[C@@H]([C@@H](CC1CCCCC1)C(=O)N[C@@H](CCOC(=O)NCC)C(=O)Nc1nccs1)N(O)C=O`, the growth inhibition in test [1] was 79% (active); in test [4], 101% (active). Also, the results for the inhibition in test [2] and in test [3] were -13% and -7%, respectively. Also, the result in test [5], in test [6], in test [7] and in test [8] was inactive.
Consider `COc1cc(Nc2nccc(N3CCC(NC(=O)Nc4cccc(C(C)=O)c4)C3)n2)cc(OC)c1OC` (stereo not given), for which the growth inhibition in test [1] is 34%; in test [4], 91% (active). Further, the inhibition in test [2] was 8%; in test [3], -3%. Further, the result in test [5], in test [6], in test [7] and in test [8] was inactive.
Turning to `COc1ccccc1C(=O)Nc1ccc(Nc2nc(C)cc(N(C)C)n2)cc1`, the growth inhibition was 76% (active) in test [1] and 100% (active) in test [4]. For the same compound, the inhibition was 1% in test [2] and 3% in test [3]. For the same compound, the outcome in test [5], in test [6], in test [7] and in test [8] was inactive.
`COc1ccc(C(=O)CCC(=O)N(Cc2ccc(-c3ccc(CNCCc4ccccc4)cn3)cc2)C(C)CN(C)C)cc1F` (stereo not given): the growth inhibition in test [1] is 57% (active); in test [4], 98% (active). The inhibition in test [2] was 20%; in test [3] it was -4%. For the same compound, the outcome in test [5], in test [6], in test [7] and in test [8] was inactive.
As for `CCn1c2ccccc2c2cc(Cc3cnc(N)nc3N)ccc21`, the growth inhibition in test [1] is -2%; in test [4], 94% (active). The inhibition in test [2] is 28%; in test [3], 5%. For the same compound, the outcome in test [5], in test [6], in test [7] and in test [8] was inactive.
Turning to `CC1CN(c2cc(=O)n(Cc3ccc(NC(=O)Nc4ccc(-c5ccccc5)cc4)cc3)cn2)CC(C)N1` (stereo not given), the growth inhibition in test [1] is 20%; in test [4] it was 87% (active). In addition, the inhibition is 0% in test [2] and -1% in test [3]. Besides, the result in test [5], in test [6], in test [7] and in test [8] was inactive.
As for `Cc1[nH]c2ccc(C#N)cc2c(=O)c1Br`, the growth inhibition was 61% (active) in test [1] and 91% (active) in test [4]. Besides, the values for the inhibition in test [2] and in test [3] were 2% and -1%, respectively. The result in test [5], in test [6], in test [7] and in test [8] was inactive.
`CCC(=O)Nc1ccc(C(O)CN2CCC3(C=Cc4ccccc4O3)CC2)cc1` (stereo not given): the results for the growth inhibition in test [1] and in test [4] were 47% and 93% (active), respectively. Also, the inhibition in test [2] was 48%; in test [3], -1%. Also, the result in test [5], in test [6], in test [7] and in test [8] was inactive.

Values taken from PubChem BioAssay.
